HttQ103 aggreg: qHTS Multiplex Assay to Identify Dual Action Probes in a Cell Model of Huntington: Aggregate Formation (GFP); PC12 HttQ103-GFP aggregates, Acumen cytometry, 40 h; hit rate 1.1% among 220,000; Potency, µM (top dose mostly 46.1 µM), for the others: at the top dose activity change, negative = inhibition, usual class: inhibitors; AID 1688, 2009; active means well fitted curve in the direction sought with a large enough effect; inconclusive means small, poorly fitted or top-dose-only effect, or another doubt; inactive means no such curve, though single readings can be large; an effect the other way counts as inactive or inconclusive; further: potency means the concentration at half of the fitted maximal effect; on the % scale 0 is the no-effect control and ±100 the full control effect; nearly all actives have a fitted effect of over 60% in size
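Quantitative HTS on tebufenozide-induced (100 nM) PC12 cells stably expressing polyQ103 Huntingtin exon 1–GFP. Reduction of bright GFP aggregates, detected by laser scanning cytometry after lysis, identified actives across the titration.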
HPGD block: qHTS Assay for Inhibitors of HPGD (15-Hydroxyprostaglandin Dehydrogenase) | 15-hydroxyprostaglandin dehydrogenase [NAD(+)] (Homo sapiens), P15428 | purified HPGD, NADH fluorescence kinetic, PGE2 substrate | Potency, µM, for inactives: top-dose activity change, negative = inhibition, hits mostly inhibitors | hit rate 4.3% among 150,000; further: potency means the concentration at half of the fitted maximal effect; on the % scale 0 is the no-effect control and ±100 the full control effect
Target sequence (P15428 whole entry, looked up): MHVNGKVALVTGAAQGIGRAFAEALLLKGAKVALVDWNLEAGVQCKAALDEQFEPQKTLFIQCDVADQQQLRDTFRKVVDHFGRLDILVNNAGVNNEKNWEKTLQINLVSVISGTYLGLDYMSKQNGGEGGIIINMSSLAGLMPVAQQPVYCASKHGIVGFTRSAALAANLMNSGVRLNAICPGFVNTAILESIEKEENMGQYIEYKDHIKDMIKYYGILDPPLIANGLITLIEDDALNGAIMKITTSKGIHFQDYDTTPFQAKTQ
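20 nM HPGD preincubated 15 min at room temperature with compound in 50 mM Tris-HCl pH 8, 0.01% Tween 20. Started with 1 mM NAD+ and 30 uM prostaglandin E2; NADH fluorescence (360/450 nm) read 5 times over 30-s intervals, last minus first.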
ALDH1A1 inh: qHTS Assay for Inhibitors of Aldehyde Dehydrogenase 1 (ALDH1A1) | Aldehyde dehydrogenase 1A1 (Homo sapiens), P00352 | Purified ALDH1A1, NADH fluorescence, propionaldehyde substrate | Potency, µM (highest dose often 75.3 µM), for the others: at the top dose activity, negative = inhibition, usual class: inhibitors | hit rate 7.3% among 220,000 | AID 1030, 2008;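 further: potency means the concentration at half of the fitted maximal effect; plate controls were no enzyme wells and a reference inhibitor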
HTT ATP protect: qHTS Multiplex Assay to Identify Dual Action Probes in a Cell Model of Huntington: Cytoprotection (ATP) | PC12 HTT-Q103 induced, cytoprotection, ATP luminescence, 40 h | Potency, µM (doses to about 56.4 µM), for inactives: cytoprotection (ATP increase), most hits filed as activators | hit rate 0.14% among 230,000 | AID 1471, 2008; active means well fitted curve in the direction sought with a large enough effect; inconclusive means small, poorly fitted or top-dose-only effect, or another doubt; inactive means no such curve, though single readings can be large; an effect the other way counts as inactive or inconclusive; further: potency means the concentration at half of the fitted maximal effect; % of control where 0% means no effect; nearly all actives have a fitted effect of over 45% in size
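Quantitative HTS on tebufenozide-induced (100 nM) PC12 cells expressing HTTQ103 exon 1–GFP; compounds tested as a concentration series; survival measured via cellular ATP.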
RGS12 GoLoco inh: qHTS Assay for Inhibitors of RGS12 GoLoco Motif Activity (Red Fluorophore) | AID 880, 2007 | Gai1:RGS12 GoLoco peptide FP, rhodamine, 10 min | Potency, µM (doses to about 61.6 µM), without a hit: at the top dose activity, negative = inhibition, most hits filed as inhibitors | Guanine nucleotide-binding protein G(i) subunit alpha-1 (Homo sapiens), P63096 | hit rate 0.44% among 230,000; active means well fitted inhibition curve with a large enough effect, not every such curve was filed as active; inactive means no such curve, though single readings can be large or run the other way; further: potency means the concentration at half of the fitted maximal effect; on the % scale 0 is the no-effect control and ±100 the full control effect; nearly all actives have a fitted effect of over 30% in size
Target sequence (P63096 whole entry, looked up): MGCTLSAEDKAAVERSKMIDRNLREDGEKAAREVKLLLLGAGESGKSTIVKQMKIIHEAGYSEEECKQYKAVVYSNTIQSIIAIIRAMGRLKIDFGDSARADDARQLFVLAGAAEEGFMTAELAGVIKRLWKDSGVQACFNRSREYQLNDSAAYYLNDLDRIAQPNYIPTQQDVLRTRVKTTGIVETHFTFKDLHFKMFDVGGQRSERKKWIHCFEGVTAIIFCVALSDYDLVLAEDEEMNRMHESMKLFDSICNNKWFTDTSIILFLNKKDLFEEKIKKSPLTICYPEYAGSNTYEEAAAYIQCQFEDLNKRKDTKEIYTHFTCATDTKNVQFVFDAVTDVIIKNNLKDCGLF
PNC inhibitor: High Content Assay for Compounds that inhibit the Assembly of the Perinucleolar Compartment | PC3M PTB-GFP, PNC prevalence imaging, 16 h; active compounds read low | activity change (PNC), negative = inhibition, % at 10 µM | hit rate 3.1% among 140,000 | AID 2417, 2010;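 active means readout at or below -70, meaning at least 70% loss of cells showing the perinucleolar compartment, a nuclear body marking cancer cells; inconclusive means readout between -30 and a set limit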;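 further: plate controls were DMSO wells for no effect and camptothecin positive control wells for full effect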
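Read-out is percentage of cells bearing a perinucleolar compartment, from automated 20x imaging of fixed, Hoechst-stained PC3M PTB-GFP cells. Cells were seeded 4 h, then exposed 16 h to compound (23 nl of library stock) in duplicate plates.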
HPGD inh conf: Confirmation qHTS Assay for Inhibitors of HPGD (15-Hydroxyprostaglandin Dehydrogenase). shares compounds with HPGD block. recombinant HPGD, NADH fluorescence, PGE2 substrate. Potency, µM (highest dose often 57.1 µM), inactives show at the top dose activity change, negative = inhibition, usual class: inhibitors. hit rate 90% among 90; calls by dose curve
Numbers without * were called inactive; [ ] = another dose, or the depositor's remark. In the library only some 11% were active in any assay of this set; here they are far more common. Unless noted, the call rests on the fitted dose curve; in most records, active means well fitted inhibition curve with a large enough effect (not every such curve was filed as active); inconclusive means small, poorly fitted or top-dose-only effect, or another doubt; inactive means no such curve, though single readings can be large or run the other way.

What do the screens show for `O=C(NCCc1ccccc1)C1CCC(CNc2c(N3CCCCC3)c(=O)c2=O)CC1` (stereo not drawn)?
HttQ103 aggreg: 18.6%; HPGD block: 6.31µM*; ALDH1A1 inh: -15.7%; RGS12 GoLoco inh: -10.8%; PNC inhibitor: 63.3; HPGD inh conf: 6.31µM*

What do the screens show for `Fc1ccccc1CCNc1c2c(nc3ncnn13)CCCC2`?
HttQ103 aggreg: 11.6%[9.22 µM]; ALDH1A1 inh: -15.6%; HTT ATP protect: 28.3%[10 µM]; RGS12 GoLoco inh: -7.4%

Results for CCCCc1nc2c(c3c1C[C@H](C)OC3)CN(C(=O)c1cc(I)ccc1F)CC2 ?
HPGD block: 0.5%; ALDH1A1 inh: -9.2%[13.5 µM]; HTT ATP protect: -12.8%[10 µM]; RGS12 GoLoco inh: 6.4%[14.2 µM]

How did O=C(COc1ccc(Cl)cc1)NNC(=O)CSc1nncs1 do in these assays?
HttQ103 aggreg: -4.1%; ALDH1A1 inh: 2.9%; HTT ATP protect: -11.4%; RGS12 GoLoco inh: 5.1%

What do the screens show for `CC(=O)Nc1cccc(NC(=O)CSc2nnnn2-c2ccc3c(c2)OCO3)c1`?
HttQ103 aggreg: -10.3%[9.22 µM]; HTT ATP protect: 4.2%[10 µM]; RGS12 GoLoco inh: 1.5%

Results for COC(=O)CC1c2ccccc2C=C(C2CC2)N1C(=O)OC (stereo not drawn) ?
HPGD block: -3.3%; ALDH1A1 inh: 1.2%; HTT ATP protect: -5.7%; RGS12 GoLoco inh: 3.0%

How did O=C(c1ccc(N2CCCC2=O)cc1)N1CCCCCC1 do in these assays?
HttQ103 aggreg: -4.4%; HPGD block: 0.224µM*; ALDH1A1 inh: inconclusive; HTT ATP protect: 8.2%; RGS12 GoLoco inh: -0.3%; PNC inhibitor: 80.6; HPGD inh conf: 0.282µM*

What do the screens show for `O=c1cc(CF)[nH]c(=S)[nH]1`?
HPGD block: -13.1%; ALDH1A1 inh: -13.2%[13.5 µM]; HTT ATP protect: -14.2%[10 µM]; RGS12 GoLoco inh: -5.1%[14.2 µM]

What do the screens show for `CN(C[C@@H](CC1CCCCC1)N(C[C@H](Cc1ccccc1)N(CCc1ccccc1)N=O)N=O)N=O`?
HttQ103 aggreg: -11.0%[9.22 µM]; ALDH1A1 inh: -1.3%; HTT ATP protect: -28.7%[10 µM]; RGS12 GoLoco inh: 5.4%

What do the screens show for `COCCNC(=O)C1CCC(Cn2c(=S)[nH]c3ccccc3c2=O)CC1` (stereo not drawn)?
HttQ103 aggreg: -11.9%; HPGD block: 1.78µM*; ALDH1A1 inh: -5.8%; HTT ATP protect: -1.9%[0.074 µM]; RGS12 GoLoco inh: 1.6%; PNC inhibitor: -13.9; HPGD inh conf: 1.12µM*

What do the screens show for `O=C1ON=C(c2ccccc2)/C1=C/c1ccc(-c2ccccc2[N+](=O)[O-])o1`?
HttQ103 aggreg: -15.4%; HPGD block: 1.58µM*; ALDH1A1 inh: 10µM*; RGS12 GoLoco inh: -5.5%; PNC inhibitor: -10.1; HPGD inh conf: 0.447µM*

Results for COc1cccc(N2CCN(C3CC(=O)N(c4ccc(C)c(Cl)c4)C3=O)CC2)c1 (stereo not drawn) ?
HttQ103 aggreg: 3.5%; HPGD block: -13.7%; ALDH1A1 inh: inconclusive; HTT ATP protect: -11.9%[0.074 µM]; RGS12 GoLoco inh: 2.0%; PNC inhibitor: 1.4

How did CN(C)C(=O)c1ccc(-c2nc(Nc3ccncc3)c3ccccc3n2)cc1 do in these assays?
HPGD block: 0.159µM*; ALDH1A1 inh: 0.6%; HTT ATP protect: -47.7%; RGS12 GoLoco inh: 5.3%; HPGD inh conf: 0.112µM*

Results for O=C(CCc1ccc(Oc2cc([N+](=O)[O-])cc([N+](=O)[O-])c2)cc1)NC1CCCC1 ?
HttQ103 aggreg: 20.7%; HPGD block: 15.8µM*; ALDH1A1 inh: -6.5%; HTT ATP protect: 14.4%[10 µM]; RGS12 GoLoco inh: 0.9%; PNC inhibitor: 114.5; HPGD inh conf: 5.01µM*

What do the screens show for `CN(C)c1ccc(C(=N)c2ccc(N(C)C)cc2)cc1`?
HPGD block: -2.6%; ALDH1A1 inh: -10.8%; HTT ATP protect: -31.5%; RGS12 GoLoco inh: 21.3%

How did O=Cc1ccc(CO)o1 do in these assays?
HPGD block: -9.6%; ALDH1A1 inh: inconclusive; HTT ATP protect: 2.3%; RGS12 GoLoco inh: 3.8%

Results for O=C(Nc1ccc2ncccc2c1)c1ccccc1Cl ?
HttQ103 aggreg: 18.9%[9.22 µM]; ALDH1A1 inh: 2.1%; HTT ATP protect: 13.1%[10 µM]; RGS12 GoLoco inh: -4.1%

What do the screens show for `Cc1ccc(C)c(Cn2nnc3c(=O)[nH]c(C(=O)NCc4ccco4)nc32)c1`?
HttQ103 aggreg: -4.4%; HPGD block: 0.562µM*; ALDH1A1 inh: -14.2%; HTT ATP protect: -18.2%; RGS12 GoLoco inh: 6.0%; PNC inhibitor: 30.8; HPGD inh conf: 0.316µM*

What do the screens show for `COc1ccc(-c2cc(C(F)(F)F)n3nc(C(=O)N4CCCCC4)cc3n2)cc1OC`?
HttQ103 aggreg: -20.9%; HPGD block: 0.501µM*; ALDH1A1 inh: -11.4%; HTT ATP protect: -9.7%; RGS12 GoLoco inh: -0.2%; PNC inhibitor: 14.8; HPGD inh conf: 0.282µM*

What do the screens show for `CC1CCN(C(=O)CCc2ccc(Oc3cc([N+](=O)[O-])cc([N+](=O)[O-])c3)cc2)CC1`?
HttQ103 aggreg: 5.1%; HPGD block: 1µM*; ALDH1A1 inh: inconclusive; HTT ATP protect: 32.0%[10 µM]; RGS12 GoLoco inh: -2.5%; PNC inhibitor: 127.4; HPGD inh conf: 0.891µM*

How did COc1ccc(OC)c(CC(NC(C)=O)C(=O)NC2CCN(c3cc(C)nc4ncnn34)CC2)c1 (stereo not drawn) do in these assays?
HttQ103 aggreg: 4.3%[9.22 µM]; ALDH1A1 inh: 8.1%; HTT ATP protect: -9.6%[10 µM]; RGS12 GoLoco inh: -5.9%

What do the screens show for `O=C(Nc1ccccc1)N1CCN(Cc2ccc(Cl)cc2)CC1`?
HttQ103 aggreg: 15.8%; ALDH1A1 inh: -2.9%; HTT ATP protect: -22.7%; RGS12 GoLoco inh: 8.7%

Screening results (PubChem BioAssay)
